C diff HTS: C. difficile growth inhibition | hit rate 0.25% among 86,000 | growth activity, negative = inhibition, % at 16 µg/mL (by protocol) | Clostridium difficile clinical isolate growth, OD600, 24 h; active compounds read low;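 active = mean growth activity at or below -80% and every replicate also at or below -80%; inconclusive = mean at or below -80% but some replicate above -80%; inactive = mean growth activity above -80%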;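 also: 0% = DMSO wells and -100% = levofloxacin 16 µg/mL wells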
T cruzi growth-1: T. cruzi proliferation inhibition; T. cruzi beta-gal in NIH3T3, GalScreen luminescence, 90 h; inhibition, % at 8.34 µM; hit rate 5.9% among 77,000; AID 624255;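 active = mean inhibition above about 93%, with at least 55% of replicates each passing it, limit read from the data, passing the limit was not always enough; inconclusive = only one of those two conditions holds; inactive = neither condition holds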
Pf Dd2 inh: P. falciparum Dd2 growth inhibition; hit rate 2.3% among 94,000; SYBR Green, 72 h; active compounds read low; activity change, % at 10 µM; in the data active = activity change below about -80%; inconclusive = no clear call, values can overlap the other calls
T cruzi growth-2: inhibitors of T. cruzi proliferation | hit rate 72% among 5,600 | shares compounds with T cruzi growth-1 | T. cruzi beta-gal in NIH3T3, GalScreen luminescence, 90 h | inhibition, % at 8.35 µM;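 active = mean replicate inhibition above about 95% and at least 55% of replicates individually reaching it, limit read from the data; inconclusive = only one of the two criteria is met; inactive = neither criterion is met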
T cruzi growth-3: Trypanosoma cruzi proliferation inhibition | shares compounds with T cruzi growth-1 | T. cruzi beta-gal in NIH3T3, GalScreen luminescence, 90 h | inhibition, % at 2.09 µM | hit rate 21% among 5,600 | AID 651740;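 active = mean inhibition above about 95%, with at least 55% of replicates also reaching it, limit read from the data; inconclusive = meets just one of the two conditions; inactive = meets neither condition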;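 also: plate controls were neutral control median for no effect and positive control median for full effect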
NIH3T3 tox: kills mouse NIH/3T3 fibroblasts; AID 651742; cytotoxicity (signal decrease), % at 8.35 µM; NIH/3T3 viability, CellTiter-Glo ATP luminescence, 90 h; shares compounds with T cruzi growth-1; hit rate 14% among 5,600;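 active = mean signal decrease across replicates above about 35% based on untreated-well scatter, with enough replicates individually passing, limit read from the data; inconclusive = no rule stated though some were filed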;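 also: 0% = median of neutral control wells and 100% = median of positive control wells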
3T3 cytotox 2: cytotoxicity in mouse NIH/3T3 fibroblasts | NIH/3T3 viability, CellTiter-Glo ATP luminescence, 90 h | inhibition, % at 24.9 µM | shares compounds with T cruzi growth-1 | AID 651744 | hit rate 56% among 5,600;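 active = mean loss of cell viability signal at or above a set limit, and enough replicates individually reaching it; inconclusive = meets only the mean limit or only the replicate share; inactive = meets neither condition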;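 also: 0% = median of neutral control wells and 100% = median of positive control wells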
* marks the source's active call; other numbers are inactive results; ? = inconclusive; nt = no result shown. A selection: hits, their analogues and other compounds. The true share with any hit is near 6.7%.

SMILES | C diff HTS | T cruzi growth-1 | Pf Dd2 inh | T cruzi growth-2 | T cruzi growth-3 | NIH3T3 tox | 3T3 cytotox 2
Cc1noc(C)c1NC(=O)NCC[C@H]1CC[C@@H](NC(=O)Cc2cccnc2)[C@@H](CO)O1 | 1 | -48 | 10 | nt | nt | nt | nt
CN1C(=O)c2cc(NS(=O)(=O)c3ccc(F)cc3)ccc2OC[C@@H]2O[C@@H](CC(=O)O)CC[C@@H]21 | 4 | 60 | 1 | nt | nt | nt | nt
COc1ccccc1-c1ccc2c(c1)O[C@H](CN(C)S(=O)(=O)c1ccccc1)[C@H](C)CN([C@H](C)CO)S2(=O)=O | 8 | 95* | -57 | 105* | 42 | 25 | 37*
C[C@@H]1CCCCO[C@@H](CN(C)Cc2ccc(C(=O)O)cc2)[C@H](C)CN([C@H](C)CO)C(=O)c2cc(NC(=O)c3ccccc3)ccc2O1 | 2 | -20 | 20 | nt | nt | nt | nt
COc1ccc2c3c(n(C)c2c1)[C@H](CO)N(C(=O)c1ccccn1)CC31CCN(C(C)=O)CC1 | 1 | nt | -12 | nt | nt | nt | nt
CNC[C@H]1Oc2ccc(NS(=O)(=O)c3cccs3)cc2C(=O)N([C@@H](C)CO)C[C@H]1C | 1 | 6 | -9 | nt | nt | nt | nt
CN(C)C(=O)C[C@@H]1C=C[C@H](NC(=O)Nc2cccc(F)c2)[C@@H](CO)O1 | 2 | 38 | -29 | nt | nt | nt | nt
CC(C)C#Cc1ccc2c(c1)O[C@H](CN(C)Cc1cccnc1)[C@@H](C)CN([C@H](C)CO)S2(=O)=O | 2 | 107* | -63 | 108* | 104* | -21 | 102*
O=C(NCc1ccc(F)cc1)[C@@H]1[C@@H](CO)[C@@H]2Cn3c(cccc3=O)[C@@H]2N1Cc1ccccn1 | 2 | 18 | 2 | nt | nt | nt | nt
CNC[C@@H]1Oc2ccc(NC(=O)NC3CCCCC3)cc2CC(=O)N([C@@H](C)CO)C[C@@H]1C | -4 | 50 | -6 | nt | nt | nt | nt
O=C(C[C@H]1C=C[C@@H](NC(=O)c2cccc(F)c2)[C@H](CO)O1)NCCN1CCCC1 | -3 | nt | -28 | nt | nt | nt | nt
CC(C)CC#Cc1ccc2c(c1)O[C@@H](CN(C)Cc1cncnc1)[C@@H](C)CN([C@H](C)CO)S2(=O)=O | 5 | 78 | -16 | nt | nt | nt | nt
CO[C@@H]1CN(C)C(=O)c2ccc(NC(=O)C3CCOCC3)cc2OC[C@@H](C)N(C(=O)Nc2ccc(C(F)(F)F)cc2)C[C@H]1C | 3 | 1 | -15 | nt | nt | nt | nt
CC(C)NC(=O)N(C)C[C@@H]1Oc2ccc(NC(=O)Nc3ccc4c(c3)OCO4)cc2CC(=O)N([C@@H](C)CO)C[C@@H]1C | 3 | 0 | -32 | nt | nt | nt | nt
CC=Cc1ccc2n(c1=O)C[C@@H]1[C@@H](CO)[C@H](C(=O)Nc3ccc(-c4ccccc4)cc3)N(CCC)[C@H]21 (mixture of isomers) | 9 | 103* | -38 | 100* | 68 | 7 | 106*
Cc1noc(C)c1NC(=O)NCC[C@@H]1CC[C@@H](NC(=O)Cc2cccnc2)[C@H](CO)O1 | 0 | 1 | 10 | nt | nt | nt | nt
C[C@@H]1CCCCO[C@H](CN(C)S(=O)(=O)c2ccccc2)[C@@H](C)CN([C@H](C)CO)C(=O)c2cc(NS(=O)(=O)c3cccs3)ccc2O1 | 6 | 21 | nt | nt | nt | nt | nt
C[C@H]1CN([C@@H](C)CO)S(=O)(=O)c2ccc(-c3cncnc3)cc2O[C@@H]1CN(C)Cc1cncnc1 | -4 | 25 | 48 | nt | nt | nt | nt
O=C(C1CC1)N1CC(=O)N2[C@@H](CO)[C@H](c3ccc(C#CCc4ccccc4)cc3)[C@@H]2C1 | -23 | nt | -53 | nt | nt | nt | nt
C[C@H]1CN([C@@H](C)CO)C(=O)c2cccc(NC(=O)c3nc4ccccc4s3)c2O[C@@H]1CN(C)Cc1ccc(C(F)(F)F)cc1 | nt | 94 | -45 | nt | nt | nt | nt
Cc1ccc(S(=O)(=O)N2CC[C@@H]3[C@H](CO)Nc4ccc(Br)cc4[C@@H]32)cc1 | -19 | ? | 29 | 109* | 15 | 15 | 33*
C[C@@H]1CN([C@@H](C)CO)S(=O)(=O)c2ccc(C#C[C@@H](C)O)cc2O[C@H]1CN(C)C(=O)C1CCC1 | 1 | 8 | 9 | nt | nt | nt | nt
O=C(Nc1cccc(F)c1)N1CCCCN2[C@@H](CO)[C@@H](c3ccc(C#Cc4ccccc4)cc3)[C@@H]2C1 | 64 | 79 | -62 | nt | nt | nt | nt
C[C@@H]1CN([C@@H](C)CO)C(=O)c2cc(NS(C)(=O)=O)ccc2O[C@@H](C)CCCCO[C@H]1CN(C)S(=O)(=O)c1cn(C)cn1 | -3 | 107* | 32 | 99* | 37 | 8 | 8
C[C@H](CO)N1C[C@H](C)[C@@H](CN(C)Cc2ccccc2)Oc2ccc(NC(=O)CCN3CCOCC3)cc2C1=O | -3 | -2 | -9 | nt | nt | nt | nt
SMILES | C diff HTS | T cruzi growth-1 | Pf Dd2 inh | T cruzi growth-2 | T cruzi growth-3 | NIH3T3 tox | 3T3 cytotox 2
C[C@H](CO)N1C[C@H](C)[C@H](CN(C)S(=O)(=O)c2ccccc2)OCCCC[C@H](C)Oc2ccc(NC(=O)Nc3ccc(F)cc3)cc2C1=O | -7 | 109* | -61 | 106* | 83 | 26 | ?
Cc1cccc(-c2ccc([C@@H]3[C@H]4CN(S(=O)(=O)c5cccs5)CCCCN4[C@H]3CO)cc2)c1 | 1 | 98* | 10 | 107* | 75 | 25 | 60*
CCCC#Cc1ccc(CC[C@H]2O[C@H]3CC[C@@H](CO)O[C@H]3C[C@H]2NS(=O)(=O)c2ccccc2)cc1 | 17 | nt | -44 | nt | nt | nt | nt
CO[C@H]1CN(C)C(=O)c2cc(NC(=O)c3nc4ccccc4s3)ccc2OC[C@H](C)NC[C@H]1C | nt | -52 | -54 | nt | nt | nt | nt
C[C@H](CO)N1C[C@H](C)[C@@H](CN(C)S(=O)(=O)c2ccccc2)Oc2ncc(C#CC3CCCCC3)cc2C1=O | 4 | 107* | -55 | 106* | 93 | 21 | 85*
C[C@@H]1CN([C@H](C)CO)C(=O)c2cc(C#C[C@@H](C)O)cnc2O[C@@H]1CN(C)C(=O)Cc1ccccn1 | -1 | 6 | 46 | nt | nt | nt | nt
C[C@@H](O)C#Cc1ccc([C@H]2[C@H]3CN(S(=O)(=O)c4ccccc4)CCCCN3[C@H]2CO)cc1 | -6 | 73 | ? | nt | nt | nt | nt
Cc1ccc(S(=O)(=O)Nc2cccc3c2O[C@@H](CN(C)C(=O)NC2CCCCC2)[C@@H](C)CN([C@H](C)CO)C3=O)cc1 | -13 | -75 | -6 | nt | nt | nt | nt
C[C@H](CO)N1C[C@H](C)[C@@H](CN(C)S(=O)(=O)c2cn(C)cn2)OCCCC[C@H](C)Oc2ccc(NS(=O)(=O)c3ccc(Cl)cc3)cc2C1=O | 5 | -38 | -11 | nt | nt | nt | nt
C[C@H]1CN([C@@H](C)CO)S(=O)(=O)c2ccc(C#Cc3ccccc3)cc2O[C@H]1CN(C)C(=O)Nc1ccc2c(c1)OCO2 | 1 | 132* | -78 | 99* | 93 | 4 | 13

Screening results from PubChem.
